The list is not random: actives were taken first. Their share in the collection is about 12%.
Shiga inhibitor = inhibitors of Shiga toxin in Vero cells; Vero cells, Shiga toxin protein synthesis inhibition reporter; inhibition, % at 38.7 µM; actives 9.2% (n = 290,000); AID 2315; in the data active means inhibition mostly above about 28%, no sharp cut-off; inactive means mostly below about 43%; further: 0% is about no effect
Marburg entry inh = Marburg virus entry inhibition | Marburg virus pseudotyped entry inhibition, cell reporter | Potency, µM (top dose mostly 37.8 µM), for the others: at the top dose activity change, negative = inhibition, most hits filed as inhibitors | actives 1.8% (n = 300,000) | AID 540276; calls by dose curve; tested in HEK293 cells; further: potency means the concentration at half of the fitted maximal effect; on the % scale 0 is the no-effect control and ±100 the full control effect
Cycloheximide cs = counter-screen for Shiga toxin inhibitors: cycloheximide protein synthesis inhibition | cell reporter, cycloheximide protein synthesis inhibition counterscreen | actives 12% (n = 300,000) | max response, %; in the data active means max response mostly above about 13%, no sharp cut-off; inactive means mostly below about 14%; further: read at 38.3 µM for the half of the compounds with a filed dose; 0% is about no effect
LASV entry inh = blocks Lassa virus binding to or entry into cells | Lassa virus pseudotype entry inhibition, cell reporter | Potency, µM (series often up to 37.9 µM), without a hit: top-dose activity change, negative = inhibition, hits mostly inhibitors | actives 1.2% (n = 300,000) | AID 540256; calls by dose curve; tested in HEK293 cells; further: potency means the concentration at half of the fitted maximal effect; on the % scale 0 is the no-effect control and ±100 the full control effect; nearly all actives have a fitted effect of over 50% in size
Numbers without * were called inactive; ? = inconclusive; · = no result shown; [ ] = another dose, or the depositor's remark.

SMILES	Shiga inhibitor	Marburg entry inh	Cycloheximide cs	LASV entry inh
CC[C@]1(c2ccccc2)NC(=O)NC1=O	-4	·	10	·
C[C@H](C(=O)O)c1ccc2cc(O)ccc2c1	20	·	-3	·
Cc1cc(NC(=O)COc2ccccc2)ccc1Cl	107*	·	50*	·
COc1ccc(C2=Nn3c(nnc3-c3ccc(OC)cc3OC)SC2)c(OC)c1	-9	·	-4	·
OCCCN=c1cc(-c2ccccc2)oc2ccc(Cl)cc12	97*	?	35*	?
Cc1cc(-c2csc(NC(=O)c3ccc(S(=O)(=O)N(C)C)cc3)n2)c(C)n1-c1ccccc1	9	1.3µM*	-3	?
CC(C)c1ccc(NC(=O)CSc2nc3ccccc3nc2Cc2ccccc2)cc1	·	·	·	29%[46.1 µM]
Cc1ccc(N(C)C(=O)Cn2ncc3c([nH]c4ccccc43)c2=O)cc1C	·	·	·	-5%[46.1 µM]
Cc1cc(C)nc(NC2=NCCN2C(=S)Nc2ccc(C)c(C)c2)n1	-13	-11%[14.2 µM]	2	-15%
Cc1cc(C2=NNC(=NCCc3ccccc3)SC2)c(C)n1-c1c(C)n(C)n(-c2ccccc2)c1=O	14	1%[46.1 µM]	-4	-8%
O=C(Nc1cccc(-c2nc3ccccc3s2)c1)c1cc(=O)c2ccccc2o1	31*	13%	14	0%
COCCCN=Cc1c(-c2ccccc2)[nH]n(-c2nc3ccccc3s2)c1=O	42	?	16*	-24%
COC(=O)c1ccc(COC(=O)c2cc3ccccc3oc2=O)cc1	24	·	11*	·
Nc1n[nH]c(N)c1N=Nc1ccc2c(c1)OCO2	97*	·	36*	·
CCN1/C(=C/c2ccc3cccc(C)c3[n+]2CC)Sc2ccccc21	10	2.6µM*	-2	6.5µM*
CC(=O)c1sc(NC(=O)c2cc(=O)c3ccccc3o2)nc1C	60*	·	36*	·
CSc1ccccc1OCc1cc(C(=O)N2CCCC(C)C2)no1 (centres undefined)	89*	-8%	27*	?
COCC=CC1=CC2=CC(=O)C(C)(OC(=O)c3cnc4ccccc4n3)C(=O)C2=CN1Cc1ccc(OC)cc1 (centres undefined)	·	-2%[14.2 µM]	·	·
O=C(Cc1ccccc1)NCc1ccc2c(c1)OCO2	118*	19%	59*	12%
CCc1cccc(NC2c3ccccc3C(=O)N2c2ccc(C)cn2)c1 (centres undefined)	90*	·	41	·
Cc1ccc(N2C(=O)N(Cc3cccc(Cl)c3)c3ccccc3S2(=O)=O)cc1	·	·	·	-27%[46.1 µM]
CCCN(CCC)C1=CC(=[N+]2CCCC2)CC(C)(C)C1	-2	?	-2	10µM*
O=C(Nc1ccccc1)c1cnc2ccccc2n1	60*	28%	40*	?
O=C(CNC(=O)c1cccc([N+](=O)[O-])c1)NC1CCCc2ccccc21 (centres undefined)	·	-3%	·	-3%
CCOc1ccc2nc(NC(=O)CSC3=NCCS3)sc2c1	44	?	25	?
SMILES	Shiga inhibitor	Marburg entry inh	Cycloheximide cs	LASV entry inh
Cc1nc(-c2ccccc2)cc(N2CCCC2)n1	23	-10%	15	5%
Cc1ccccc1NC(=O)CCn1nc(-c2ccc(Cl)cc2)c2ccccc2c1=O	·	-24%[46.1 µM]	·	?
O=C(COc1ccc(-c2nnco2)cc1)Nc1c(F)cccc1F	·	-12%[46.1 µM]	·	16%
COc1ccc(CNC(=O)Cc2ccc(NC(=O)N3CCSc4ncccc43)cc2)cc1	·	·	·	-1%[46.1 µM]
O=C(Nc1ccc2c(c1)OCO2)c1cc(-c2ccc(Br)cc2)on1	·	6%[46.1 µM]	·	4%[46.1 µM]
CCN(CC)CCn1c(=N)n(CC(O)COc2ccccc2)c2ccccc21 (centres undefined)	-4	4.5µM*	-3	6%
O=C(c1ccccc1)N1CCN(CC#Cc2ccccc2)CC1	82*	?	29*	6%
O=C(CN1CCC(c2nc3ccccc3s2)CC1)NCc1cccs1	33*	?	26*	?
Cc1ccc(-c2nc(Nc3ccccc3)n[nH]2)cc1	83*	?	43*	?
CCOCCCNC(=O)C1CCCN(Cc2nc(-c3ccc(CC)cc3)oc2C)C1 (centres undefined)	·	?	·	-24%[46.1 µM]
CCN(CC)C(=O)CSc1nnc(COc2ccccc2)n1N	15	·	-3	·
O=C(Cc1ccc(Cl)c(Cl)c1)NNC(=S)NCC1CCCO1 (centres undefined)	-3	·	-2	·
CN(Cc1ccc(Br)s1)C(=O)CNC(=O)c1ccc2c(c1)OCO2	·	-24%	·	0%
Cc1nn(Cc2ccc(Cl)cc2)c(C)c1NC(=O)CSc1nc2c(c(C(F)(F)F)n1)CCc1ccccc1-2	-10	12µM*	-2	-20%[14.3 µM]
O=C1N[C@@H](Cc2ccccc2)C(=O)N2[C@H]1CSCCS2(=O)=O	·	·	·	-20%[46.1 µM]
Cc1cc(NC(=O)CSCC(=O)Nc2ccccc2Oc2ccccc2)no1	·	2.8µM*	·	?
CC1(C(=O)Nc2cccc(C(F)(F)F)c2)Cc2ccccc2C(=O)O1 (centres undefined)	·	-25%[46.1 µM]	·	0%[46.1 µM]
CC(C)(C)C(=O)/C(=C/c1cccc([N+](=O)[O-])c1)n1cncn1	-22	4µM*	-9	7.3µM*
O=C(Nc1ccc(Cl)cc1Cl)c1cc2ccccc2o1	57*	-30%	51*	?
COc1ccc(Cn2c(=O)[nH]c3cc(C(=O)NCCC(C)C)ccc3c2=O)cc1	·	5%[46.1 µM]	·	?
COc1cccc(N2CCN(C(=O)c3oc4ccccc4c3NC(=O)Cc3ccc(OC)c(OC)c3)CC2)c1	-2	?	-9	?
COc1ccc(Cl)cc1NC(=O)CN(C)CC(=O)Nc1cc(OC)c(OC)c(OC)c1	-7	·	-7	·
Cn1ncc2c(Nc3cccc(F)c3)ncnc21	·	·	·	-2%[46.1 µM]
Nc1ccn(C2OC(COP(=O)(O)O)C(O)C2O)c(=O)n1 (centres undefined)	·	?	·	-15%[46.1 µM]
CN1CCN(/N=C/c2nc(-c3ccccc3)n3ccccc23)CC1	41*	15%	3	2%
SMILES	Shiga inhibitor	Marburg entry inh	Cycloheximide cs	LASV entry inh
COc1ccc(-c2nc3ncccc3n2O)cc1	4	?	4	?
O=C(NNc1ccccc1[N+](=O)[O-])Nc1ccc(F)cc1	33*	4%	13	0%
COc1ccc(C(=O)N/N=C(/C)c2cccc(NC(=O)C(F)(F)F)c2)cc1	73*	1%	37*	-5%
c1ccc(-c2csc(Nc3nc(N4CCOCC4)nc(N4CCOCC4)n3)n2)cc1	-21	-9%	2	3%
Cc1c(NC(=S)NC(=O)c2sc3ccccc3c2Cl)cccc1C(=O)O	161*	·	61*	·
O=[N+]([O-])c1ccc(SCCc2ccncc2)cc1	6	0%[14.2 µM]	8	0%
CC(=O)NNc1ncnc2c1cnn2-c1ccc(C)cc1	86*	-2%[46.1 µM]	37*	26%
Cc1ccc2c(c1)N(CC(=O)NCCCN1CC(C)CC(C)C1)C(=O)c1cccnc1O2 (centres undefined)	-8	·	-2	·
O=C(NCCc1ccc(Cl)cc1)C12CC3CC(CC(O)(C3)C1)C2	17	·	19*	·
CCOC(=O)C1=C(C)NC(C)=C(C(=O)OCC)C1c1c(F)c(F)c(F)c(F)c1F	·	?	·	16µM*
O=Cc1ccccc1OCc1ccc2c(c1)OCO2	100*	·	46*	·
O=C(O)COn1c(-c2ccc(Cl)cc2)nc2ccc(Cl)cc21	87*	13%[46.1 µM]	15	2%
Cn1nc([N+](=O)[O-])nc1S(C)(=O)=O	31	?	31*	?
CCN(CCCCN1C(=O)c2ccccc2C1=O)c1ccc2c(c1)C(=O)N(C)C2=O	-17	?	-1	?

Bioassay records from PubChem BioAssay.
